Myeloid diff MLP: induction of myeloid progenitor differentiation, primary screen, cell-based, flow cytometry, MLPCN library. ER-HoxA9 myeloid progenitors, lysozyme-GFP differentiation. calls only at 10 µM. 360,000 compounds, 1% hits. AID 624256, 2012;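 active means normalized GFP-positive differentiation at or above the plate's own cutoff, the solvent-only control mean plus 3 SD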;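 further: cells exposed to compound for four days before flow analysis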
GRIN3A LBD mod: binders of NR3A ligand-binding domain, primary screen, biophysical, differential scanning fluorimetry, uHTS; Glutamate receptor ionotropic, NMDA 3A (GRIN3A) ligand-binding domain; NR3A LBD differential scanning fluorimetry, Tm shift; 0% = protein alone, 100% = glycine-bound protein; Tm shift relative to glycine control, % at 25 µM; 340,000 compounds, 2.5% hits; AID 1259313, 2017;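 active means melting temperature shift of at least 10% of the positive control shift, at one fixed dose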
rCAG RNA binder: binders of r(CAG) RNA repeats, primary screen, biochemical, fluorescence. r(CAG) RNA repeat, TO-PRO-1 dye displacement fluorescence. inhibition, % at 3 µM. 370,000 compounds, 1.3% hits. AID 651821, 2012;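 active means inhibition above the plate cutoff, the mean of all test compounds on that plate plus 3 SD, cut at about 35% in these data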;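 further: 0% = DMSO alone and 100% = 100 µM mitoxantrone as full dye displacement; higher means more dye released from RNA so lower well fluorescence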
FAS-TE inh: FAS thioesterase domain inhibitors, primary screen, biochemical, fluorescence intensity, uHTS | Fatty acid synthase (Homo sapiens), P49327 | inhibition, % at 15 µM | recombinant FAS-TE, OMFH fluorogenic substrate, fluorescence endpoint | 360,000 compounds, 0.67% hits;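 active means compounds whose normalised, plate-corrected inhibition of enzyme fluorescence in the single-dose primary screen is 50% or more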;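 further: 0% = DMSO with enzyme and 100% = substrate without enzyme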
MPTP block: mitochondrial permeability transition pore inhibitors, primary screen, biochemical, isolated mouse mitochondria, absorbance; inhibition, % at 10 µM; Ca2+ swelling absorbance, 30 min; 360,000 compounds, 1.4% hits; AID 602449, 2012;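 active means inhibition of 50% or more, scaled per plate between neutral and stimulator controls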;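 further: 0% = DMSO wells given calcium and 100% = 1 mM EGTA wells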
rCAG bind conf: small molecules binding CAG repeat RNA – biochemical, fluorescence, confirmation; inhibition, % at 3 µM; AID 652065, 2013; 4,300 compounds, 70% hits; r(CAG) RNA repeat, TO-PRO-1 dye displacement fluorescence; shares compounds with rCAG RNA binder;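 active means inhibition above a per-plate cutoff, the mean inhibition of sample wells plus 3 SD, cut at about 35% in these data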;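 further: loss of TO-PRO-1 fluorescence as compound displaces dye from 1x1 AA loop RNA; 0% = DMSO only wells and 100% = 100 µM mitoxantrone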
DNA CAG counter: displacement of TO-PRO-1 from CAG DNA duplex, counter-screen for rCAG RNA repeat binder project, biochemical, fluorescence, TO-PRO-1 dye, d(CAG) DNA oligo; d(CAG) DNA oligo TO-PRO-1 dye displacement; 4,300 compounds, 94% hits; inhibition, % at 3 µM; shares compounds with rCAG RNA binder;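 active means inhibition above its plate's cutoff, the mean test-well inhibition plus 3 SD, cut at about 4.8% in these data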;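 further: 0% = DNA dye mix with DMSO and 100% = 100 µM mitoxantrone; hits displace the dye from DNA and so lower well fluorescence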
dCAG dye DR: inhibitors of DNA CAG/GTC TO-PRO-1 complex, dose response, counter-screen for rCAG RNA repeat binder project, biochemical, fluorescence, TO-PRO-1 dye | shares compounds with rCAG RNA binder | DNA CAG/GTC duplex TO-PRO-1 dye displacement fluorescence | IC50, µM | 250 compounds, 20% hits | AID 686960, 2013; in the data active means IC50 below about 10 µM
Starred values were filed as active, the others as inactive; i = inactive; . = no result shown; + = active, no number. A selection: hits, their analogues and other compounds. The true share with any hit is near 5.7%.

SMILES | Myeloid diff MLP | GRIN3A LBD mod | rCAG RNA binder | FAS-TE inh | MPTP block | rCAG bind conf | DNA CAG counter | others
O=C(O)COc1ccc(/C=N/NC(=O)c2cn(-c3ccccc3)nc2-c2ccccc2)cc1 | i | -1 | 43* | -1 | -1 | 35* | 10*
Cc1ccc([N+](=O)[O-])cc1N/C=C1\CCCCC1=O | i | 0 | 3 | 9 | 0 | . | .
N#CC(=C(O)CN1CCN(c2ccccc2F)CC1)c1nc(-c2ccc(Cl)cc2)cs1 | i | 90* | 51* | -3 | 34 | 63* | 24*
O=C(CSc1ccc(-c2ccco2)nn1)c1cccc([N+](=O)[O-])c1 | i | -12 | 35* | 9 | 3 | 17 | 11*
COC(=O)[C@]12C[C@H](CC(=O)NCc3cccs3)C(=O)N(Cc3cccc4ccccc34)C1=C[C@H](C1CCCC1)O[C@@H]2C | . | . | 10 | . | . | . | .
CCOC(=O)C1=C(C)NC(SCc2cc(=O)[nH][nH]2)=C(C#N)C1c1cccs1 (configuration not stated) | i | -4 | 59* | -15 | 2 | 39* | 17*
COc1ccc(Cn2c(O)c(/C=N/NC(=O)c3cccnc3)c3ccccc3c2=O)cc1 | i | -3 | 75* | 24 | 2 | 71* | 33* | dCAG dye DR=i
C[C@@H]1CCCCO[C@H](CN(C)C(=O)C2CCCCC2)[C@@H](C)CN([C@H](C)CO)C(=O)c2cc(NS(=O)(=O)c3cccs3)ccc2O1 | . | . | 6 | . | . | . | .
CC1(C)CC2(CCCN(CC(O)(c3ccccc3)c3ccccc3)C2)CCO1 (configuration not stated) | i | 0 | -8 | 19 | 2 | . | .
O=[N+]([O-])c1ccc(N2CCCC2)c([N+](=O)[O-])c1 | i | . | 1 | 8 | 0 | . | .
CCCN1C(=O)c2ccc(C(=O)Nc3ccccc3C(=O)O)cc2C1=O | i | -14 | 54* | -4 | 0 | 36* | 7.0*
Cc1ccc(NC(=O)CSc2ncc(S(=O)(=O)c3ccccc3)c(=O)[nH]2)cc1C | i | -1 | 49* | -2 | 1 | 43* | 11*
CC(=O)c1sc(Nc2nc3cc4c(cc3s2)OCO4)nc1C | i | 5 | 1 | -3 | 0 | . | .
COC(=O)[C@]12C[C@H](CC(=O)NCc3ccc(OC)c(OC)c3)C(=O)N(CCC3=CCCCC3)C1=C[C@H](C(C)(C)C)O[C@@H]2C | . | . | 3 | . | . | . | .
O=C(Nc1ccc(Cl)cc1)NC1CCCCC1 | i | 1 | -2 | -2 | 17 | . | .
CC(=O)Nc1ccc2nc(NS(=O)(=O)c3ccc(C)cc3)sc2c1 | i | -1 | 20 | -2 | -1 | . | .
COc1cc(/C=C2\SC(=S)N(CC(=O)O)C2=O)ccc1OC(=O)c1ccco1 | i | -1 | 46* | 2 | 8 | 45* | 13*
O=S1(=O)c2ccc(Br)cc2OC[C@H](c2ccccc2)N1Cc1ccccc1 | . | . | 4 | . | . | . | .
O=C(O)CCCn1c(O)c(C=C2N=c3ccccc3=N2)sc1=S | i | 1 | 45* | -8 | 2 | 29 | 6.7*
CN(C)S(=O)(=O)c1cccc(NC(=O)/C=C/c2ccc(S(=O)(=O)N3CCOCC3)cc2)c1 | i | -1 | 5 | 9 | 0 | . | .
COc1ccc(S(=O)(=O)Nc2ccc3c(c2)C(=O)N([C@H](C)CO)C[C@H](C)[C@@H](CN(C)C(=O)Nc2ccccc2)O3)cc1 | i | 8 | 0 | 3 | -2 | . | .
CC(NC(=O)CN1c2cccc3cccc(c23)S1(=O)=O)c1ccc(S(N)(=O)=O)cc1 (configuration not stated) | i | -2 | 40* | -2 | 0 | 16 | 10*
Cc1ccc(CN2CC(N3CCC[C@@H]3C)CS2(=O)=O)cc1 (some centres not stated) | . | . | 3 | . | . | . | .
Cc1cccc(C(=O)Nc2cc(S(=O)(=O)N3CCOCC3)ccc2N2CCCC2)c1 | i | 0 | -1 | -3 | -1 | . | .
Cc1ccc(Cl)cc1NC(=O)c1cc(NC(=O)CCCC(=O)O)ccc1N1CCCCC1 | i | -2 | 51* | 13 | 1 | 56* | 18*
SMILES | Myeloid diff MLP | GRIN3A LBD mod | rCAG RNA binder | FAS-TE inh | MPTP block | rCAG bind conf | DNA CAG counter | others
CCOc1ccc(S(=O)(=O)N2CCNC(=O)C2)cc1 | i | 0 | 54* | -2 | -1 | 3 | 1
CCOc1ccc(/C=C/C(=O)c2cc(Br)ccc(=O)c2O)cc1 | i | -18 | 61* | 26 | 4 | 47* | 22*
COc1cccc2sc(Nc3nc(-c4ccncc4)cs3)nc12 | . | -2 | 38* | 2 | -4 | 21 | 14*
Cc1ccc(S(=O)(=O)N2[C@@H](c3ccccc3)C(C(=O)O)=CC[C@H]2c2ccc(C(C)C)cc2)cc1 | i | -4 | 81* | 3 | -3 | 78* | 41*
CCOc1ccc(/C=C2\SC(=O)N(c3ccc(O)cc3)C2=O)cc1OC | . | -4 | . | . | . | . | .
CCCOc1ccc(/C=N/NC(=S)Nc2ccccc2[N+](=O)[O-])c(O)c1 | . | 12* | 49* | . | . | 45* | 20*
C#CCN1C(=O)S/C(=C\c2ccc(-c3ccc(C(=O)O)cc3C)o2)C1=O | i | -1 | 48* | 1 | 0 | 43* | 16*
Cc1cc(/C=N/n2cnnc2)c(C)n1-c1ccc(Cl)cc1 | i | 0 | -4 | -6 | 0 | . | .
COc1cc(/C=C2/C(=O)NN(c3cccc(C)c3)C2=O)ccc1OC(=O)c1ccco1 | i | -8 | 45* | -7 | 5 | 70* | 30* | dCAG dye DR=i
CCOC(=O)C1=C(C)N=c2s/c(=C/c3ccc(OCC(=O)O)cc3)c(=O)n2C1c1ccc(F)cc1 (configuration not stated) | + | 0 | 69* | 4 | 0 | 77* | 36*
O=C(NCCN1CCC(Cc2ccccc2)CC1)C1CCCN(S(=O)(=O)c2ccccc2[N+](=O)[O-])C1 (configuration not stated) | . | . | 0 | . | . | . | .
Cc1ccc(S(=O)(=O)N2[C@@H](c3ccccc3F)C(C(=O)O)=CC[C@H]2c2cccs2)cc1 | i | 1 | 45* | -3 | 2 | 46* | 12*
